The source of these data is PubChem BioAssay (EPA / NIEHS).

Read-out in assay [1]: Transforming growth factor beta 1 (TGFb1), TGFB1 (gene 7040)
Put plainly: BSK_KF3CT_TGFb1: BioMAP Diversity Plus: KF3CT Assay for Transforming growth factor beta 1 (TGFb1) Biomarker Activity (AID 2283072). The conditions noted are these: primary human keratinocytes with fibroblasts; actives raise or lower the signal. The method in brief: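 ELISA quantifies TGF-b1 at 24 h post-dose in a primary human skin co-culture of keratinocytes and fibroblasts, with gain or loss judged against DMSO. Parallel SRB total-protein staining flags overt cytotoxicity.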

Read-out in assay [2]: C-C motif chemokine 2 (Homo sapiens) (UniProt P13500)
Put plainly: BSK_KF3CT_MCP1: BioMAP Diversity Plus: KF3CT Assay for Monocyte Chemoattractant Protein 1 (MCP1/CCL2) Biomarker Activity (AID 2283073). The conditions noted are these: primary human keratinocytes with fibroblasts; actives raise or lower the signal. The method, boiled down: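 Human keratinocyte plus foreskin fibroblast primary co-culture exposed to chemical for 24 h. MCP-1 levels measured by ELISA. Bidirectional curve fitting relative to DMSO negative control as baseline.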

Read-out in assay [3]: Matrix Metallopeptidase 9 (MMP9), MMP9 (gene 4318)
Kind of assay: BSK_KF3CT_MMP9: BioMAP Diversity Plus: KF3CT Assay for Matrix Metallopeptidase 9 (MMP9) Biomarker Activity (AID 2283074).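 For AC50: MMP9 protein level quantified by ELISA in the co-culture.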 The conditions noted are these: primary human keratinocytes with fibroblasts; actives raise or lower the signal. The method, boiled down:
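ELISA read-out of MMP-9 at 24 h post-dosing in a co-culture of human skin keratinocytes and foreskin fibroblasts. Gain or loss of signal was fitted in both directions against DMSO.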

Read-out in assay [4]: urokinase plasminogen activator (uPA), PLAU (gene 5328)
Put plainly: BSK_KF3CT_uPA: BioMAP Diversity Plus: KF3CT Assay for urokinase plasminogen activator (uPA) Biomarker Activity (AID 2283075). The note with it: primary human keratinocytes with fibroblasts; actives raise or lower the signal. The method in brief:
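Skin co-culture (keratinocytes + foreskin fibroblasts), human primary; 24 h post-dose; uPA by ELISA; gain/loss fit vs DMSO baseline.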

Read-out in assay [5]: E-selectin (Homo sapiens) (UniProt P16581)
Kind of assay: BSK_LPS_Eselectin: BioMAP Diversity Plus: LPS Assay for Eselectin Biomarker Activity (AID 2283077). The note with it: primary human HUVEC with PBMC; actives raise or lower the signal. The method, boiled down: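 Human umbilical vein endothelial cells co-cultured with peripheral blood mononuclear cells under LPS stimulation; E-selectin measured by ELISA 24 h after chemical dosing. Activity fitted bidirectionally against DMSO as negative control and baseline.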

Read-out in assay [6]: Interleukin-8 (IL8), CXCL8 (gene 3576)
Put plainly: BSK_LPS_IL8: BioMAP Diversity Plus: LPS Assay for Interleukin-8 (IL8) Biomarker Activity (AID 2283078). The conditions noted are these: primary human HUVEC with PBMC; actives raise or lower the signal. The method, boiled down: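 Human umbilical vein endothelial cells co-cultured with PBMC were stimulated with LPS; IL-8 levels were measured by ELISA 24 h after chemical dosing. Activity was fitted bidirectionally against DMSO as negative control and baseline.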

Assay [7] in a line: BSK_LPS_SRB: Viability Assessment in the BioMAP Diversity Plus: LPS Assay (AID 2283079).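 Note: total protein by sulforhodamine B absorbance as a cytotoxicity measure; measured one day after compound addition.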 The conditions noted are these: primary human HUVEC with PBMC. The method, boiled down:
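Human umbilical vein endothelial cells co-cultured with PBMC (LPS system) were dosed for 24 h. Total protein was stained with 0.1% sulforhodamine B after 10% TCA fixation, read at 560 nm, and fitted bidirectionally against DMSO baseline.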

Read-out in assay [8]: Interleukin-1 alpha (IL1a), IL1A (gene 3552)
Kind of assay: BSK_LPS_IL1a: BioMAP Diversity Plus: LPS Assay for Interleukin-1 alpha (IL1a) Biomarker Activity (AID 2283080). The note with it: primary human HUVEC with PBMC; actives raise or lower the signal. The method in brief:
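Human umbilical vein endothelial cells co-cultured with peripheral blood mononuclear cells were LPS-stimulated and exposed to test chemicals for 24 h. IL-1 alpha was quantified by ELISA, with bidirectional curve fitting against DMSO as the negative control and baseline.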

Read-out in assay [9]: Monocyte Chemoattractant Protein-1 (MCP1), CCL2 (gene 6347)
Put plainly: BSK_LPS_MCP1: BioMAP Diversity Plus: LPS Assay for Monocyte Chemoattractant Protein-1 (MCP1) Biomarker Activity (AID 2283081).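 For AC50: co-culture stimulated with LPS; secreted MCP-1 protein quantified by ELISA in culture supernatant.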 The note with it: primary human HUVEC with PBMC; actives raise or lower the signal. The method in brief:
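HUVEC plus PBMC co-culture (human primary cells, LPS system) exposed to test chemical for 24 h; MCP-1 measured by ELISA. Bidirectional curve fitting against DMSO baseline; parallel SRB total-protein staining flags overt cytotoxicity.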

Assay [10] can be described thus: BSK_LPS_PGE2: BioMAP Diversity Plus: LPS Assay for Prostaglandin E2 (PGE2) Biomarker Activity (AID 2283082). The note with it: primary human HUVEC with PBMC; actives raise or lower the signal. The method, boiled down: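 PGE2 release measured by ELISA in an LPS-activated co-culture of human umbilical vein endothelial cells and peripheral blood mononuclear cells, read at 24 h post-dosing. DMSO served as baseline for bidirectional curve fitting.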

Read-out in assay [11]: Macrophage colony-stimulating factor (MCSF), CSF1 (gene 1435)
Put plainly: BSK_LPS_MCSF: BioMAP Diversity Plus: LPS Assay for Macrophage colony-stimulating factor (MCSF) Biomarker Activity (AID 2283083). The conditions noted are these: primary human HUVEC with PBMC; actives raise or lower the signal. The method in brief: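 Human umbilical vein endothelial cells co-cultured with peripheral blood mononuclear cells were exposed to compound for 24 h. M-CSF levels were measured by ELISA, and bidirectional curve fitting used DMSO as the negative control and baseline.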

Read-out in assay [12]: Tissue Factor, F3 (gene 2152)
Put plainly: BSK_LPS_TissueFactor: BioMAP Diversity Plus: LPS Assay for Tissue Factor Biomarker Activity (AID 2283084). The conditions noted are these: primary human HUVEC with PBMC; actives raise or lower the signal. The method, boiled down:
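Human umbilical vein endothelial cells co-cultured with peripheral blood mononuclear cells were dosed and stimulated with LPS. Cell-surface CD142 was quantified by ELISA at 24 h. Activity was fitted bidirectionally against DMSO baseline.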

Read-out in assay [13]: Tumor necrosis factor (Homo sapiens) (UniProt P01375)
Kind of assay: BSK_LPS_TNFa: BioMAP Diversity Plus: LPS Assay for Tumour Necrosis Factor alpha (TNFa) Biomarker Activity (AID 2283085).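 For AC50: TNFa protein level quantified by ELISA in the co-culture.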 The conditions noted are these: primary human HUVEC with PBMC; actives raise or lower the signal. The method, boiled down:
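TNFa was quantified by ELISA in LPS-activated co-cultures of human endothelial cells and PBMC, 24 h post-dosing. Both increases and decreases versus DMSO were fitted.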

Read-out in assay [14]: Vascular cell adhesion molecule 1 (VCAM1), VCAM1 (gene 7412)
Kind of assay: BSK_LPS_VCAM1: BioMAP Diversity Plus: LPS Assay for Vascular cell adhesion molecule 1 (VCAM1) Biomarker Activity (AID 2283086). The conditions noted are these: primary human HUVEC with PBMC; actives raise or lower the signal. The method in brief:
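VCAM-1 quantified by ELISA in an LPS-activated co-culture of human endothelial cells and peripheral blood mononuclear cells, read 24 h post-treatment. Fitted in both directions versus DMSO; parallel SRB staining flags overt cytotoxicity.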

Read-out in the next assay: CD38, CD38 (gene 952)
Put plainly: BSK_SAg_CD38: BioMAP Diversity Plus: SAg Assay for CD38 Biomarker Activity (AID 2283087). The note with it: primary human HUVEC with PBMC; actives raise or lower the signal. The method, boiled down:
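CD38 quantified by ELISA (fluorescence) in a superantigen-activated endothelial cell–PBMC co-culture at 24 h post-dose. Activity fitted in both directions relative to DMSO; parallel SRB and Alamar Blue cytotoxicity read-outs.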

Read-out in assay [15]: CD40, CD40 (gene 958)
Kind of assay: BSK_SAg_CD40: BioMAP Diversity Plus: SAg Assay for CD40 Biomarker Activity (AID 2283088). The note with it: primary human HUVEC with PBMC; actives raise or lower the signal. The method, boiled down:
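Human umbilical vein endothelial cells co-cultured with PBMC; CD40 levels measured by ELISA with fluorescence read-out 24 h after chemical dosing. Gain or loss of signal fitted bidirectionally against DMSO baseline.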

Read-out in assay [16]: Monocyte Chemoattractant Protein-1 (MCP1), CCL2 (gene 6347)
Put plainly: BSK_SAg_MCP1: BioMAP Diversity Plus: SAg Assay for Monocyte Chemoattractant Protein-1 (MCP1) Biomarker Activity (AID 2283090). The note with it: primary human HUVEC with PBMC; actives raise or lower the signal. The method in brief:
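Values derive from bidirectional fitting of ELISA-measured MCP1 against DMSO controls. Readings were taken 24 h after dosing human vascular endothelial cells co-cultured with peripheral blood mononuclear cells under superantigen stimulation.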

Read-out in the next assay: CD69, CD69 (gene 969)
Kind of assay: BSK_SAg_CD69: BioMAP Diversity Plus: SAg Assay for CD69 Biomarker Activity (AID 2283089). The note with it: primary human HUVEC with PBMC; actives raise or lower the signal. The method in brief:
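Primary human vascular co-culture (umbilical vein endothelium with peripheral blood mononuclear cells) exposed to test chemical for 24 h. CD69 levels quantified by fluorescence ELISA; DMSO served as negative control for bidirectional fitting.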

Read-out in assay [17]: CD40, CD40 (gene 958)
Put plainly: BSK_LPS_CD40: BioMAP Diversity Plus: LPS Assay for CD40 Biomarker Activity (AID 2283076). The note with it: primary human HUVEC with PBMC; actives raise or lower the signal. The method in brief:
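Primary human umbilical vein endothelial cells co-cultured with peripheral blood mononuclear cells, LPS-stimulated, were dosed with chemical and read 24 h later. CD40 levels were measured by ELISA and fitted bidirectionally against DMSO as negative control and baseline.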

Each structure is given as a SMILES string. Calls of active or inactive are those of the source. Rule for the calls: active = hit-call score of the fitted dose curve at least 0.9, where 1 is the maximum; inactive = score below 0.9.

Chain of E-selectin (Homo sapiens) (P16581 whole entry, looked up): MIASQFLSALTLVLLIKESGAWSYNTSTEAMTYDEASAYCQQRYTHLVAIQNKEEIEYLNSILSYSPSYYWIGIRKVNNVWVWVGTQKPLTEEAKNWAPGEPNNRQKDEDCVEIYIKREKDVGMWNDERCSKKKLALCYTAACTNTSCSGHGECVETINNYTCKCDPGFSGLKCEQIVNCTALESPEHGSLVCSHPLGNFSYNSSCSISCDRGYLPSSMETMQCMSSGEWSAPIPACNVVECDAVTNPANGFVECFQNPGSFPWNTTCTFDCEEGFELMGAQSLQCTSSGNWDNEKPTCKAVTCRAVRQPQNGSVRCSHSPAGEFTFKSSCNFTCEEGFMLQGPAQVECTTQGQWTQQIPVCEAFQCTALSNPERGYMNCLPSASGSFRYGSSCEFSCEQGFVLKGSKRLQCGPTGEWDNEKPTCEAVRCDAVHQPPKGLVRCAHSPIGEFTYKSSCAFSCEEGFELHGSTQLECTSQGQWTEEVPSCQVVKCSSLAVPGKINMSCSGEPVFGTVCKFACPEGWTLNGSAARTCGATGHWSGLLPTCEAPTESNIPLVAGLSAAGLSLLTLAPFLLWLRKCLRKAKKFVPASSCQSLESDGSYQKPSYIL
Chain of Tumor necrosis factor (Homo sapiens) (P01375 whole entry, looked up): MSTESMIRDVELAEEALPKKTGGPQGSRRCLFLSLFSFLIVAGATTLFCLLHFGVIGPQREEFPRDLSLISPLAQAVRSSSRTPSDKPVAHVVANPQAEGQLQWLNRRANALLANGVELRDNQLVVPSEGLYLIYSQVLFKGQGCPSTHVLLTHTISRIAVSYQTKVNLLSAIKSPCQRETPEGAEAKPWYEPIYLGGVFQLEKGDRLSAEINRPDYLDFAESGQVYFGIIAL

On to `CC(C)=CC1C(C(=O)OCN2C(=O)C3=C(CCCC3)C2=O)C1(C)C` (configuration not stated), for which the outcome in assay [1], in assay [2], in assay [4], in assay [7], in [8] and in assay [12] was inactive. Also, the AC50 was 3.97 µM (active) in assay [3]; 35.1 µM (active) in assay [5]; 26.9 µM (active) in [6]; 9.93 µM (active) in assay [9]; 4.14 µM (active) in [10]; 34.3 µM (active) in [11]. Further, the concentration at half-maximal activity (AC50) in assay [13] was 31.7 µM (active); in assay [14], 28.5 µM (active); in the assay with CD38, CD38 (gene 952), 32.2 µM (active); with CD40, CD40 (gene 958) [15] it was 20.5 µM (active); in assay [16], 18.2 µM (active).
As to `CCCCOC(=O)[C@@H](C)Oc1ccc(Oc2ccc(C#N)cc2F)cc1`, the outcome in assay [1], in assay [2], in [3], in assay [4], in [5] and in assay [6] was inactive. The result in [7], in [8], in [9], in assay [10], in [11] and in [12] was inactive. For the same compound, the outcome in assay [13] was “inactive”; in assay [14], “inactive”; with CD38, CD38 (gene 952) it was “inactive”; with CD40, CD40 (gene 958) [15], “inactive”; in assay [16], “inactive”.
In the case of `CCCSP(=O)(OCC)SCCC`, the outcome in [1], in assay [2], in assay [3], in [4], in [5] and in assay [6] was inactive. The result in [7], in assay [8], in assay [9], in assay [10], in [11] and in assay [12] was inactive. Besides, the outcome in assay [13] was “inactive”; in assay [14] it was “inactive”; in the assay with CD38, CD38 (gene 952) it was “inactive”; with CD40, CD40 (gene 958) [15], “inactive”; in [16], “inactive”.
As to `CCCCN(CC)c1c([N+](=O)[O-])cc(C(F)(F)F)cc1[N+](=O)[O-]`, the outcome in [1], in assay [2], in assay [4], in [6], in assay [7] and in assay [8] was inactive. The outcome is “inactive” in [9]; “inactive” in [10]; “inactive” in [12]; “inactive” in assay [13]; “inactive” with CD69, CD69 (gene 969); “inactive” in assay [16]. In addition, the AC50 in [3] is 22.1 µM (active); in assay [5], 20 µM (active); in [11], 18.2 µM (active); in assay [14] it was 26.5 µM (active); with CD38, CD38 (gene 952) it was 27.9 µM (active).
Consider `CC(C)[C@H](C(=O)O[C@H](C#N)c1cccc(Oc2ccccc2)c1)c1ccc(Cl)cc1`, for which the outcome in assay [1], in assay [2], in assay [3], in assay [4], in [7] and in [8] was inactive. Besides, the outcome in [9] was “inactive”; in [11], “inactive”; in [12], “inactive”; in [13], “inactive”; in assay [14] it was “inactive”; in the assay with CD38, CD38 (gene 952) it was “inactive”. In addition, the outcome in the assay with CD40, CD40 (gene 958) [15] was “inactive”; in assay [16], “inactive”. The figures for the AC50 in assay [5] and in assay [6] were 7.16 µM (active) and 5.9 µM (active), respectively.
As for `CCOC(=O)COc1cc(-c2nn(C)c(OC(F)F)c2Cl)c(F)cc1Cl`, the outcome in assay [1], in assay [2], in assay [3], in assay [4], in assay [5] and in assay [6] was inactive. The outcome in assay [7], in assay [8], in [9], in [10], in [11] and in [12] was inactive. In addition, the outcome in assay [13] was “inactive”; in assay [14], “inactive”; with CD38, CD38 (gene 952) it was “inactive”; in assay [16], “inactive”.
Regarding `CN(C)NC(=O)CCC(=O)O`, the outcome in [1] was “inactive”; in assay [2] it was “inactive”; in assay [3], “inactive”; in assay [4], “inactive”; with CD40, CD40 (gene 958) [17], “inactive”; in assay [5] it was “inactive”. The result in [6], in [7], in assay [8], in assay [9], in assay [10] and in assay [11] was inactive. For the same compound, the outcome in [12] is “inactive”; in [13], “inactive”; in assay [14], “inactive”; with CD38, CD38 (gene 952) it was “inactive”; in [16], “inactive”.
